The list is not random: actives were taken first. Their share in the collection is about 3.4%.
GPR151 ag: activators of human GPR151; activation, % at 11.2 µM; 650,000 tested, 1% active; AID 1508602; PathHunter beta-arrestin GPR151 cells, luminescence; Q8TDV0; in the data active = activation above about 4.9%
FBW7 activator: activators of human E3 ligase FBW7; Q969H0; normalized activity (activation), % at 26.1 µM; AlphaScreen FBW7–phospho-cyclin E peptide binding, activator screen; 650,000 tested, 0.13% active; in the data active = normalized activity above about 1.9%;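 also: purified mutant Fbw7 with reduced substrate affinity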
Target sequence (Q969H0 whole entry, looked up): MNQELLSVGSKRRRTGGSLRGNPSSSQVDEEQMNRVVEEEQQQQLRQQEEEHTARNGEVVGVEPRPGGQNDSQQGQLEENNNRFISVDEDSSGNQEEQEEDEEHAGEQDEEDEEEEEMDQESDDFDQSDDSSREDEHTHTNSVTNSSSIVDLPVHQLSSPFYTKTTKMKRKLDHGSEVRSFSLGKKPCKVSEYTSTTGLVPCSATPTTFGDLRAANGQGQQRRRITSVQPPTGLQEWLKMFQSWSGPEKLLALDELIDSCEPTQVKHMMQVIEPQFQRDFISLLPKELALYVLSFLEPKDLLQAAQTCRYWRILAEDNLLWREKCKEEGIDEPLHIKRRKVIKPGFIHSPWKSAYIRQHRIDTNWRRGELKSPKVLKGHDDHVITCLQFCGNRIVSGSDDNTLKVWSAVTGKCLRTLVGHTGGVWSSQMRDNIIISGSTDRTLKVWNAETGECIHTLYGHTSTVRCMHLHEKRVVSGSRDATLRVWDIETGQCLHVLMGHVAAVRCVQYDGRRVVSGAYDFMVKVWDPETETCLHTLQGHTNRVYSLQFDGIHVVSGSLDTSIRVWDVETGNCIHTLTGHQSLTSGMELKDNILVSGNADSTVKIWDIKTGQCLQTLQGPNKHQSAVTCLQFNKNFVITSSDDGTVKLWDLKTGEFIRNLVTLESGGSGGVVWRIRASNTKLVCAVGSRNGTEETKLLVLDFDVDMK
MITF primary: blocks human microphthalmia-associated transcription factor; AlphaScreen MITF homodimerization, bead proximity signal; inhibition, % at 2.6 µM; 650,000 tested, 0.91% active; in the data active = inhibition above about 50%
TEAD-YAP block: TEAD-YAP interaction inhibition. HEK-TIYL cells, TEAD-Gal4/YAP UAS-luciferase luminescence. inhibition, % at 9.12 µM. 640,000 tested, 1.4% active. AID 1259422; in the data active = inhibition above about 32%
Hits are given with their value; n = inactive.

SMILES | GPR151 ag | FBW7 activator | MITF primary | TEAD-YAP block
Cc1ccc(-c2c(NC(C)c3ccccc3)c(=O)c2=O)cc1 (stereo not drawn) | n | n | n | 45
Cc1ncc(CO)c(/C=N/NC(=O)CCCOc2ccc(Cl)cc2Cl)c1O | n | n | n | 55
Cc1cc(NCCc2ccc(O)cc2)nc(-c2ccc(N3CCN(C)CC3)cc2)n1 | n | n | n | 52.8
Cc1cc(NCCOc2ccccc2)nc(Nc2ccc(-n3ccnc3)cc2)n1 | n | n | n | 40
CN(C)c1ccc(C(=O)NNC(=S)Nc2ccc(F)cc2)cc1 | n | n | n | n
Clc1ccc(/C=N/Nc2nncc3ccccc23)cc1Cl | n | n | n | n
Cc1csc2n1c(C(=O)c1ccccc1)c(C)[n+]2-c1ccccc1 | n | n | n | n
CCC(C)(C)NC(=O)C(c1ccncc1)N(C(=O)c1csnn1)c1cccc(F)c1 (stereo not drawn) | n | n | n | n
Cc1cc(C)cc(N(CC(=O)N2CCCC2)S(C)(=O)=O)c1 | n | n | n | n
O=C1ON=C(c2ccccc2)/C1=C/c1c(OCc2ccc(Cl)cc2)ccc2ccccc12 | n | n | n | n
CC1=NOC(=O)/C1=C/c1ccccc1O | n | n | 55 | n
COc1cc(C2C(C#N)=C(N)Oc3c2oc(CO)cc3=O)ccc1OC(C)C (stereo not drawn) | n | n | n | n
O=c1cc2oc3cc(O)c(O)cc3c(-c3ccccc3[N+](=O)[O-])c-2cc1O | n | n | 114.4 | n
COc1ccc(N2C(N)=C(C#N)C(c3ccc(O)c(OC)c3)C3=C2CCCC3=O)cc1 (stereo not drawn) | n | n | n | 58
CCOC(=O)C1(CCSC)NC(c2cccs2)C2C(=O)N(CC)C(=O)C21 (stereo not drawn) | n | n | n | 32
Cc1ccc(C(=O)Nc2c(C(=O)N3CCN(Cc4ccccc4)CC3)cnn2-c2ccccc2)cc1 | n | n | n | n
OC[C@@H]1CCCN1c1ccnc2c(-c3ccc(Cl)cc3)cnn12 | n | n | n | 85
Nn1c(SCc2cc(=O)n3c(n2)sc2ccccc23)nnc1C1CC1 | n | n | n | n
N#Cc1c(NC(=O)CCc2ccccc2)sc2c1CCC2 | n | n | n | 39
CC(C)(C)CC(=O)N1CCc2cc(-c3csc(NC(=O)c4cccnc4)n3)ccc21 | n | n | n | 36
CC(C)n1cnc2c(NC3CCN(Cc4ccccc4)CC3)nc(-c3ccc(C(=O)N4CCN(C)CC4)cc3)nc21 | n | n | n | 58
Cc1ccc(C(=O)Nc2cccc(O)c2)cc1 | n | n | n | 82.0
CCOC(=O)C1=CS/C(=C2/C(=S)C(C)(C)Nc3c(OCC)cccc32)S1 | n | n | 53.4 | n
COc1ccccc1C(=O)NCc1nnc(SCC(=O)N2N=C(c3cccs3)CC2c2ccc(F)cc2)n1-c1cccc(C)c1 (stereo not drawn) | n | n | n | n
CCC(=O)NC(c1ccccc1OC)c1cc([N+](=O)[O-])c2cccnc2c1O (stereo not drawn) | n | n | 98 | n
SMILES | GPR151 ag | FBW7 activator | MITF primary | TEAD-YAP block
O=C(O)C1CSC(c2ccncc2)N1 (stereo not drawn) | n | n | n | n
CC(=O)Nc1ccc(Nc2nc(Nc3nc4ccccc4n3C)nc3c2ncn3-c2ccsc2)cc1 | n | n | n | 43
CCCCC(=O)NC(c1ccc(Cl)cc1Cl)c1ccc2cccnc2c1O (stereo not drawn) | n | n | n | 46.1
CC(C)CC1=NN(C(=O)c2ccc(O)cc2)C(O)(C(F)(F)F)C1 (stereo not drawn) | n | n | n | n
COc1cccc(C2/C(=C(/O)c3ccccc3)C(=O)C(=O)N2c2ccccc2)c1 (stereo not drawn) | n | n | n | n
CCCC(=O)NC(c1ccc(Cl)cc1Cl)c1ccc2cccnc2c1O (stereo not drawn) | n | n | n | 63
C/C(=N\NC(=S)NCCc1ccccc1)c1ccccn1 | n | n | n | 88.1
CCOC(=O)c1sc(NC(C)=O)cc1C | n | n | n | n
O=C1N=C(N2CCOCC2)S/C1=C\c1ccccc1 | n | n | n | n
c1nc2nc(Nc3ccc(N4CCOCC4)cc3)nc(Nc3ccc4c(c3)OCO4)c2[nH]1 | n | n | n | 45
COC(=O)c1sccc1NC(=S)N1CCCCC1C (stereo not drawn) | n | n | n | n
Cc1ccc2cc3c(nc2c1)-c1ccccc1C3 | n | n | n | 60
O=C(/C=C/c1cccs1)N1CCc2ccccc2C1 | n | n | n | n
N#C/C(=C/c1cccnc1)C(=O)Nc1cccc(Br)c1 | n | n | n | n
COc1ccc(-c2nc(NCc3nc4ccccc4[nH]3)c3ncn(-c4ccsc4)c3n2)cn1 | n | n | n | 78
CC1=C(C(=O)N2CCOCC2)C(c2ccc(Cl)cc2)NC(=S)N1 (stereo not drawn) | n | n | n | n
O=C1c2cccnc2C(=O)N1Cc1ccc(S(=O)(=O)Nc2cccnc2)cc1 | n | n | n | n
C=CCNc1cc(-c2ccccc2)nc2ncnn12 | n | n | n | n
CC(C)(C)C(=O)Nc1ccc(NC(=O)c2cccs2)nc1 | n | n | n | 94
OCC1CCN(C2CCCN(Cc3cccc(Cl)c3)C2)CC1 (stereo not drawn) | n | n | n | n
FC(F)(F)c1cccc(CNc2nc(NCc3cccnc3)nc3c2ncn3-c2ccsc2)c1 | n | n | n | 56
CCOC(=O)N1CCN(S(=O)(=O)c2ccc(C(=O)Nc3ccc(F)cc3)cc2)CC1 | n | n | n | 41
CN1CCN(C(=O)c2ccc(-c3nc(NC4CC4)c4ncn(-c5ccccc5)c4n3)cc2)CC1 | n | n | n | 41
COc1ccc(-c2cc(C(F)(F)F)n3ncc(C(=O)NC45CC6CC(CC(C6)C4)C5)c3n2)cc1 | n | n | n | n
Cc1ccccc1-n1c(SCc2cc(=O)n3cc(Br)ccc3n2)nc2[nH]ncc2c1=O | n | n | n | n
SMILES | GPR151 ag | FBW7 activator | MITF primary | TEAD-YAP block
O=C(NC1C2CC3CC(C2)CC1C3)c1ccc(CN2CCC(O)CC2)[nH]c1=O (stereo not drawn) | n | n | n | n
CC(=O)c1cccc(NC(=O)c2oc3ccc4c(c3c2C)C(=O)CC(C)(C)O4)c1 | n | n | n | 52
Cc1cc(C)c2c(c1)=C(c1sc(=Nc3ccccc3)n(-c3ccccc3)c1O)C(=O)N=2 | n | n | n | n
COc1cc(NC(=O)c2cc([N+](=O)[O-])ccc2N2CCN(C)CC2)c2ncccc2c1 | n | n | n | n
CCCSc1nnc(-c2ccc(OC)cc2)o1 | n | n | n | 44.7
Cc1cccc(Cn2cc(SCC(N)=O)c3ccccc32)c1 | n | n | n | n
CNS(=O)(=O)c1cccc(C(=O)OCC(=O)c2cc(C)n(Cc3cccs3)c2C)c1 | n | n | n | 58
O=c1c2cccc3c2c(nn1CCN1CCCCC1)-c1ccccc1-3 | n | n | n | 80
Cc1cc(NC(=O)/C=C/c2ccccc2)ccc1O | n | n | n | 73
Fc1ccc2nc(-c3ccc(Cl)cc3)c(-c3ccc(Cl)cc3)nc2c1 | n | n | n | n
CC(=O)Nc1ccc(Nc2nc(Nc3ccc4ncccc4c3)nc3c2ncn3-c2ccccc2)cc1 | n | n | n | 40
O=C(NCCCn1ccnc1)c1ccc2cncc(-c3cc4ccccc4o3)c2n1 | n | n | n | 46.3
CCN(CC)CCNC(=O)c1ccc(Nc2cc(Nc3ccccc3C(=O)NC)c(C(F)(F)F)cn2)c(OC)c1 | n | n | n | 64.2
CC(C)C(=O)NC(c1ccc([N+](=O)[O-])cc1)c1ccc2cccnc2c1O (stereo not drawn) | n | n | n | 81

Screens (PubChem)
